Pf growth 96h – P. falciparum growth inhibition at 96 hour, primary screen for plastid delayed-death inhibitors | P. falciparum luciferase reporter growth, 96 h | Potency, µM (doses to about 28.7 µM), without a hit: at the top dose activity change, negative = inhibition, actives largely listed as inhibitors | 320,000 tested, 6.9% active
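Delayed-death screen, second-generation endpoint: infected erythrocytes, 2% hematocrit, 0.05% parasitemia final; 96 hours at 37 C, 5% CO2; luciferase detection reagent; luminescence decrease equals reduced growth.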
Pf growth 48h – P. falciparum growth inhibition at 48 hours (one generation) | P. falciparum luciferase growth in erythrocytes, 48 h | Potency, µM (highest dose often 28.7 µM), for inactives: at the top dose activity change, negative = inhibition, actives largely listed as inhibitors | 310,000 tested, 5.9% active
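Growth was read as firefly luciferase luminescence after a 48 h, 37 C, 5% CO2 exposure of compounds to reporter-bearing P. falciparum cultures (0.1% parasitemia, 2% hematocrit final) in Albumax-supplemented RPMI 1640.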
AMA1-RON2 inh – disrupts binding of P. falciparum AMA1 to RON2 | AlphaScreen AMA1-biotinylated RON2 peptide binding | Potency, µM (highest dose often 58.2 µM), for the others: at the top dose activity change, negative = inhibition, usual class: inhibitors | 360,000 tested, 0.2% active | AID 720542;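 note: 0% = vehicle wells and -100% = peptide control; nearly all actives have a fitted effect of over 45% in size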
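AMA1 (3D7) with his tag at 25 nM final met compounds first, then biotinylated RON2 peptide at 25 nM; detection used donor plus acceptor beads, 10 µg/mL apiece, read by AlphaScreen after 30 min at room temperature.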
HCV inh – HCV inhibition. 340,000 tested, 3.4% active. Huh7.5.1 HCVcc-Cre infection, luciferase reporter, 44 h. Potency, µM (highest dose often 41.8 µM), for the others: at the highest dose activity change, negative = inhibition, most hits filed as inhibitors. AID 651820
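Infectious HCV cell culture screen: compound-treated cells (1,000/well, pre-plated 4 h) are infected with HCVcc-Cre at roughly 0.5 moi and grown 44 h. Infection is quantified by luciferase signal after 15 min substrate incubation at room temperature.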
Active calls of the source: *; ? = inconclusive; nt = not tested or not shown; [ ] = dose if it differs, or a comment. This is a sample that favours compounds with a hit; in the whole collection about 11% have one here. Calls come from the whole dose curve; as a rule, active = well fitted curve in the direction sought with a large enough effect; inconclusive = small, poorly fitted or top-dose-only effect, or another doubt; inactive = no such curve, though single readings can be large; an effect the other way counts as inactive or inconclusive. Unless noted, % is set by controls: 0 for no effect and ±100 for the full control effect; potency is the fitted concentration of half-maximal effect.

SMILES	Pf growth 96h	Pf growth 48h	AMA1-RON2 inh	HCV inh
Fc1ccc(-c2nc3c4ccccc4ccn3c2Cc2ccsc2)cc1	nt	nt	39.0%	nt
COc1cccc(-c2sc3ccc(OC)cc3c2-c2cc(F)cc(OC)c2)c1	2.94µM*	?	1.0%	7.9%
O=C(CCC1CCCC1)Nc1cc(Cl)ccc1N1CCOCC1	8.28µM*	?	13.5%	-6.0%
CCCc1c(CC)c(=N)c2ccccc2n1C	1.9%	0.329µM*	19.3%	-4.4%
Cc1ccc(C23CC4CC(CC(C(=O)NC(C)C(N)=O)(C4)C2)C3)cc1 (stereo not given)	0.7%	23.9%	5.7%	11.1%
Cc1ccc2nc(-c3cccnc3)cc(C(=O)Nc3ccc(F)cc3C)c2c1	-15.7%	?	1.6%	-11.7%
COC(=O)C1=C(C)N(C)C(=O)NC1c1c(OC)ccc2ccccc12 (stereo not given)	0.7%	-8.6%	-10.1%	-15.6%
OC[C@@H]1CN(Cc2ccc3c(c2)OCO3)C[C@H](n2cnc3c(NC4CCC4)ncnc32)O1	nt	nt	2.0%	nt
NS(=O)(=O)c1cccc(NC(=O)CSc2nnc(C3CC3)n2Cc2ccccc2)c1	8.9%	-3.1%	-18.3%	7.7%
CCn1c(CN2CCN(c3ccc(Cl)cc3)CC2)nc2ccccc21	?	11.7µM*	6.9%	?
O=C1C(Cc2ccccc2)S/C(=N/N=C/c2ccco2)N1c1ccccc1 (stereo not given)	0.262µM*	8.0%	-4.3%	-8.1%
COc1ccc(C(C)NC(=O)c2cccc([N+](=O)[O-])c2)cc1OC (stereo not given)	?	?	0.3%	-10.2%
CC(=O)Nc1ccc(S(=O)(=O)NCCC(=O)N2CCN(C(c3ccccc3)c3ccccc3)CC2)cc1	10.4µM*	11.7µM*	-1.4%	10.9%
O=C(NCc1ccc(F)cc1)C(=O)NCC1OCCN1C(=O)c1cccs1 (stereo not given)	34.8%	12.6%	7.7%	9.5%
Cc1nc([N+](=O)[O-])c(C(=O)OCc2cccc(Br)c2)n1C	7.38µM*	2.3%	-7.5%	-27.6%
Cc1cc(=O)c(C(=O)O)nn1-c1cccc(C(F)(F)F)c1	25.2%	22.6%	14.3%	28.5%
CCN1CCN(c2nc(Nc3ccccc3F)nc(N)c2[N+](=O)[O-])CC1	?	67.0%	-10.8%	6.0%
CC1(C)CC(=O)C=C(c2ccc(-c3ccccc3)cc2)C1=O	nt	nt	-9.8%	nt
CCOC(=O)N1CCC(NC(=O)CS(=O)(=O)Cc2nc(-c3cccc(Cl)c3)oc2C)CC1	?	13.8%	-2.2%	?
O=C(C1=C[C@@H](c2ccccc2)C[C@@H](OCCCCO)O1)N1CCN(Cc2ccc3c(c2)OCO3)CC1	?	?	-8.5%	-7.9%
CCOC(=O)C1CCN(C(=O)c2cccc(Cl)c2)CC1	7.38µM*	-8.2%	5.4%	7.2%
Cc1cc(=O)oc2c(C)c(OCC(=O)NCC3CCC(C(=O)O)CC3)ccc12 (stereo not given)	3.9%	29.2%	-1.4%	16.1%
O=C(O)c1ccc(NS(=O)(=O)c2ccc(NC(=O)c3ccccc3Cl)cc2)cc1	6.57µM*	21.7%	-8.7%	7.0%
S=C(Nc1ccccc1)N1CCCCCCC1	?	-4.5%	18.4%	2.5%
CO[C@H]1CN(C)C(=O)c2ccc(NS(=O)(=O)c3ccccc3F)cc2OC[C@H](C)NC[C@@H]1C	nt	nt	-12.2%	nt
SMILES	Pf growth 96h	Pf growth 48h	AMA1-RON2 inh	HCV inh
COc1cccc(CNC(=O)CCS(=O)(=O)c2ccc3c(c2)oc(=O)n3C)c1	26.7%	-25.5%	-6.2%	15.8%
Cc1ccc(C(C(=O)Nc2ccc3c(c2)OCO3)N(C)C(=O)/C=C\c2ccc3c(c2)OCO3)cc1 (stereo not given)	13.4%	13.1µM*	-13.5%	?
CC1CCC2(CC1)NC(=O)N(Cc1cccc(C(F)(F)F)c1)C2=O (stereo not given)	-0.5%	6.1%	23.5%	?
C#CCOCCOCCOCCNc1nc(N2CCN(C(=O)CCCCCCCCCCNC(=O)[C@@H](CCSC)n3cc(CCO)nn3)CC2)nc(N2CCN(C(=O)CCCCCCCCCCNC(=O)[C@H]([C@@H](C)CC)n3cc(CCCCCN)nn3)CC2)n1	2.08µM*	1.65µM*	?	?
Cc1cc2nnc(SCC(=O)Nc3cccc(S(=O)(=O)N4CCOCC4)c3)n2c2ccccc12	?	?	-12.2%[11.6 µM]	-25.4%
Cc1cc(OCC(=O)N[C@@H](CSCc2ccccc2)C(=O)O)c2c(C)c(C)c(=O)oc2c1	10.4µM*	?	-5.3%	7.3%
Cc1ccccc1N1C(=O)c2ccccc2C1O (stereo not given)	?	0.8%[0.00184 µM]	-7.5%	7.7%
O=C1C(Br)=C(c2ccccc2)C(c2ccccc2)=C1c1ccccc1	nt	nt	-10.7%	6.31µM*
CCOC(=O)N/N=C/c1ccc(OCCSc2ccc(Cl)cc2)c(OC)c1	2.08µM*	5.22µM*	-5.8%	?
CC(C)c1ccc(NC(=O)CCNS(=O)(=O)c2cc(Br)cnc2N)cc1	9.4%	-0.8%	13.2%	9.9%
CCOC(=O)[C@]12CCCC=C1N(Cc1ccc3c(c1)OCO3)C(=O)[C@H](CC(=O)N1CCCCC1)C2	nt	nt	-0.2%	nt
CC(O)(c1ccc(F)c(F)c1)c1nc(-c2ccncc2)cs1 (stereo not given)	nt	nt	11.3%	nt
CCN1C(=O)[C@H]2[C@@H](c3ccc(-c4ccc(Cl)c(Cl)c4)cc3)N[C@@](CC(C)C)(C(=O)OC)[C@H]2C1=O	4.65µM*	11.7µM*	-1.4%	39.5%
COc1cccc(CC(=O)OCC(=O)NNC(=O)c2ccc(Br)cc2)c1	0.0%	-20.4%	79.7%	14.9%
Cc1c(OC(C)C(=O)N2C[C@H]3C[C@@H](C2)c2cccc(=O)n2C3)ccc2c3c(c(=O)oc12)CCC3 (stereo not given in full)	10.4µM*	-19.3%	20.9%	?
Oc1c(Cl)cc(CN2CCCCC2)c2cccnc12	1.4%	3.7µM*	nt	nt
O=c1nc(N2CCOCC2)nc(N/N=C/c2ccc3c(c2)OCO3)[nH]1	11.7µM*	1.4%	27.9%	8.7%
Cn1ncc2c(Nc3ccc(O)cc3)nc(Cl)nc21	82.4%	47.6%	7.2%	-11.8%
COc1ccc(Cl)cc1NC(=O)c1nnn(CC(=O)Nc2ccc3c(c2)OCO3)c1N	14.7µM*	29.2%	8.2%	-2.0%
CC(C)OC(=O)c1ccc(NC(=O)CSc2nc3ncccc3[nH]2)cc1	?	-28.5%	25.8%	11.2µM*
Cc1ccc2oc(=O)c3cnn(CC(=O)N4CCc5ccccc5C4)c3c2c1	2.62µM*	nt	11.1%	24.3%
CCOC(=O)c1cc(C(C)(C)C)oc1CN	nt	?	6.6%	-1.0%
CC(NC(c1ccccc1)c1ccccc1)C(=O)N1CCCc2ccccc21 (stereo not given)	10.4µM*	10.4µM*	-14.5%[2.32 µM]	-9.9%
CSc1ccccc1-c1nnc(-c2ccccc2)o1	101.1%	151.5%	7.1%	8.91µM*
CC(=O)c1c(C)[nH]c(C(=O)Nc2nc(-c3ccc(-c4ccccc4)cc3)cs2)c1C	7.38µM*	8.28µM*	-2.4%	?
SMILES	Pf growth 96h	Pf growth 48h	AMA1-RON2 inh	HCV inh
Cc1ccc2c(c1)[C@H]1[C@H](CO2)[C@H](c2ccccc2)[C@]2(C)C(=O)Nc3cc(F)ccc3C(=O)N12	nt	nt	-17.3%	?
CCCN(CC(=O)Nc1cc(Cl)ccc1Cl)C(=O)CN1C(=O)C2CCCCC2C1=O (stereo not given)	?	-10.2%	15.8%	-7.1%
Cc1ccc(-n2nnnc2-c2ccccc2Br)cc1	nt	nt	-10.4%	2.7%
Cc1ccccc1NS(=O)(=O)c1ccc2[nH]cc(C(=O)NCCCN3CCOCC3)c(=O)c2c1	-8.7%	4.15µM*	-13.3%	6.4%
CC[n+]1ccccc1/C=C1\Sc2ccc(C)cc2N1C	26.3%	1.04µM*	0.0%	6.31µM*
c1cncc(CSc2nnc(-c3cccnc3)n2Cc2ccco2)c1	32.2%	17.1%	nt	nt

Screening data from PubChem BioAssay.
